Sampled rows, rich in hits. Any-hit rate of the full collection: about 19%.
KB-3-1 cytotox: qHTS assay for MDR1-selective chemotherapeutics: Primary screen using the parental adenocarcinoma cell KB-3-1 | KB-3-1 viability, CellTiter-Glo ATP luminescence, 72 h | Potency, µM (top dose mostly 46.1 µM), actives largely listed as cytotoxic | 400,000 tested, 1.4% active; note: nearly all actives have a fitted effect of over 60% in size
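KB-3-1 parental drug-naive adenocarcinoma cells in DMEM/10% FBS, incubated 72 h at 37 C with pin-transferred compounds across a concentration series. Viability by CellTiter-Glo luminescence; concentration-response curves fitted after normalization.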
HT1080NT lethal: qHTS for induction of synthetic lethality in tumor cells producing 2HG: qHTS for the HT-1080-NT fibrosarcoma cell line; HT-1080-NT fibrosarcoma viability, CellTiter-Glo ATP luminescence, 48 h; Potency, µM (top dose mostly 46.1 µM), for inactives: at the highest dose activity, negative = less viability, usual class: cytotoxic; 360,000 tested, 1.6% active;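 note: NT is the 2HG producing partner of a matched IDH1 knockdown line; 0% = DMSO-treated cells and -100% = media-only wells without cells; nearly all actives have a fitted effect of over 55% in size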
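HT-1080-NT; 750 cells/well; 5% FBS RPMI; 48 h compound, 37 degrees C; CellTiter-Glo luminescence; curve fitting and curve-class assignment.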
DT40 TDP1 CPT: qHTS for Inhibitors of human tyrosyl-DNA phosphodiesterase 1 (TDP1): qHTS in cells in presence of CPT | chicken DT40 Tdp1-/-;hTDP1 cells + 20 nM CPT, ATP luminescence, 48 h | Potency, µM (top dose mostly 46.2 µM), inactives show at the top dose activity change, negative = growth inhibition, most hits filed as inhibitors | 420,000 tested, 12% active | AID 686979, 2013; note: nearly all actives have a fitted effect of over 55% in size
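Chicken DT40 Tdp1-/- cells stably complemented with human TDP1 were seeded at 400 cells/well in medium containing 20 nM camptothecin, exposed to pin-transferred compounds, and grown at 37 °C for at least 48 hr. Viability was read as ATP luminescence.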
KB-V1 cytotox: qHTS assay for MDR1-selective chemotherapeutics: Primary screen using the drug-selected MDR subline cells KB-V1. 400,000 tested, 3.4% active. KB-V1 MDR cells viability, CellTiter-Glo, 72 h. Potency, µM (highest dose often 46.1 µM), hits mostly cytotoxic; note: nearly all actives have a fitted effect of over 60% in size
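Drug-selected KB-V1 cells, grown in DMEM lacking phenol red with 10% FBS, receive compound titrations; after three days at 37 degrees C, surviving cell ATP is quantified by CellTiter-Glo luminescence and responses normalized and curve-fitted.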
DT40 TDP1 no CPT: qHTS for Inhibitors of human tyrosyl-DNA phosphodiesterase 1 (TDP1): qHTS in cells in absence of CPT; Potency, µM (series often up to 46.2 µM), for the others: top-dose activity change, negative = growth inhibition, actives largely listed as inhibitors; DT40 Tdp1-/- hTDP1 cells, no CPT, ATP luminescence, 48 h; 420,000 tested, 15% active; note: nearly all actives have a fitted effect of over 55% in size
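Luminescent ATP content (CellTiter-Glo) served as the growth readout. Knockout chicken DT40 cells expressing human TDP1 were exposed to compounds without camptothecin for a minimum 48 hr at 37 °C.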
HT1080 IDH1KD tx: qHTS for induction of synthetic lethality in tumor cells producing 2HG: qHTS for the HT-1080-IDH1KD cell line; 360,000 tested, 2% active; HT-1080 IDH1 knockdown viability, ATP luminescence, 48 h; Potency, µM (top dose mostly 46.1 µM), for inactives: at the highest dose activity, negative = toxicity, actives largely listed as cytotoxic;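 note: 0% = DMSO wells and -100% = cell-free medium wells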
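Knockdown cells (IDH1KD HT-1080) received compounds 2 h after plating at 750 cells/well and were kept 48 h at 37 °C in 5% FBS RPMI. A CellTiter-Glo luminescence read gave % activity for curve fitting.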
An asterisk follows results filed as active; i = inactive; ? = inconclusive; . = no result shown. Calls come from the whole dose curve; as a rule, active = well fitted curve in the direction sought with a large enough effect; inconclusive = small, poorly fitted or top-dose-only effect, or another doubt; inactive = no such curve, though single readings can be large; an effect the other way counts as inactive or inconclusive. Unless noted, % is set by controls: 0 for no effect and ±100 for the full control effect; potency is the fitted concentration of half-maximal effect.

SMILES | KB-3-1 cytotox | HT1080NT lethal | DT40 TDP1 CPT | KB-V1 cytotox | DT40 TDP1 no CPT | HT1080 IDH1KD tx
CCOc1ccccc1NC(=O)CN(c1ccc(OC)cc1)S(=O)(=O)c1c(C)noc1C | 5.8µM* | 5.17µM* | 2.91µM* | 2.59µM* | 3.26µM* | 5.17µM*
C#CCn1c2ccccc2c(=O)n1CCOc1ccccc1OC | i | 0.6% | ? | ? | ? | -7.2%
CCN(CC(=O)Nc1ccc(C)c(S(=O)(=O)N2CCOCC2)c1)Cc1ccccc1 | i | -5.2% | 20.6µM* | ? | ? | -1.2%
CCc1nc2ccc(C(=O)N(CC)CCN(C)C)cn2c1N(C=O)CCC(C)C | i | 7.9% | ? | i | -7.1% | 28.5%
Cc1cccc(C)c1-n1nnnc1C1(C)CCC(=O)N1c1ccc(N2CCOCC2)cc1 (configuration not stated) | i | 9.8% | ? | i | ? | 6.1%
CCCCn1c(-c2cccc(Br)c2)nc2cc3[nH]c(=O)c(C(C)C)nc3cc21 | ? | -21.1% | 18.4µM* | i | 25.9µM* | -21.4%
CCC1CN(C(=O)Nc2cc(Cl)ccc2C(=O)OC)c2ccccc2S1 (configuration not stated) | i | . | ? | i | ? | .
COc1ccccc1NC(=O)CN1C(=O)COc2ccc(S(=O)(=O)N3CCCCCC3)cc21 | i | -4.2% | ? | i | -11.3% | -13.7%
COc1ccc(NC(=O)C2CCN(S(=O)(=O)c3ccc4[nH]c5c(c4c3)CCCCC5)CC2)cc1 | i | . | ? | i | ? | .
Cc1ccccc1CC1(CO)CCCN(Cc2c(C)nn(C)c2Cl)C1 (configuration not stated) | i | -2.4% | 19.2% | i | ? | -19.4%
CCc1c(C)nc2ncnn2c1N1CCCC(C(=O)NCCc2ccccc2)C1 (configuration not stated) | ? | 2.0% | ? | 13µM* | 20.6µM* | ?
OCc1cn(-c2ccccc2)nc1-c1ccc(Br)cc1 | i | 11.9% | -1.8% | i | -1.2% | 0.6%
COc1ccccc1NC(=O)CSc1ncc2c(n1)-c1cc(Cl)ccc1N(C)S2(=O)=O | i | . | 7.31µM* | ? | 10.3µM* | .
Cc1n[nH]c(C)c1CCc1nc2c3ccccc3nc(SCC(=O)Nc3ccc(F)cc3)n2n1 | i | . | 18.4µM* | i | 29.1µM* | .
CCC(C(=O)NCc1ccccc1)n1ncn2c(cc3occc32)c1=O (configuration not stated) | i | . | -0.8% | i | -11.7% | .
CCN(Cc1ccccc1)C(=O)CN1C(=O)COc2ccc(S(=O)(=O)NC3CCCC3)cc21 | i | 6.2% | 16.4µM* | i | ? | -3.5%
O=C(NCc1ccc(Cl)cc1)C1CCN(S(=O)(=O)c2ccc3c(c2)CCCN3C(=O)C2CCC2)CC1 | ? | . | 16.4µM* | i | 20.6µM* | .
COc1ccc(C2CC(=O)c3c(O)cc(O)cc3O2)c(CC=C(C)C)c1OC (configuration not stated) | i | -0.2% | 23.1µM* | i | ? | -2.3%
O=C(NCC1(c2ccccc2)CCCC1)c1ccc(Br)o1 | i | 1.9% | ? | i | 23.1µM* | -2.9%
CCCOC(=O)/C(=C\C=C\c1ccco1)NC(=O)c1ccccc1 | i | -3.2% | 13µM* | i | 20.6µM* | -17.2%
NS(=O)(=O)c1ccc(NC(=O)/C=C/c2ccc3c(c2)OCO3)cc1 | 2.31µM* | 7.31µM* | -2.4% | i | -9.6% | 0.731µM*
O=C(NCc1ccco1)c1cccc(S(=O)(=O)N2CCN(Cc3ccccc3)CC2)c1 | i | -0.9% | -14.3% | i | -28.5% | 0.4%

Screening results: PubChem BioAssay, National Center for Advancing Translational Sciences (NCATS)
